A selection: hits, their analogues and other compounds. The true share with any hit is near 12%.
Sm TGR block: qHTS Assay for the Inhibitors of Schistosoma Mansoni Peroxiredoxins. Schistosoma mansoni thioredoxin glutathione reductase (TGR), Q962Y6. purified TGR, DTNB reduction, TNB absorbance 405 nm. Potency, µM (highest dose often 114 µM), actives largely listed as inhibitors. actives 3% (n = 360,000); active = well fitted inhibition curve with a large enough effect; inconclusive = small, poorly fitted or top-dose-only effect; inactive = no such curve, though single readings can be large or run the other way; note: nearly all actives have a fitted effect of over 60% in size
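Kinetic colorimetric format: TGR-catalysed, NADPH-driven DTNB reduction monitored via TNB absorbance. Enzyme dispensed at 20 nM; compound exposure 15 min at room temperature before reaction start.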
Cycloheximide cs: Cycloheximide Counterscreen for Small Molecule Inhibitors of Shiga Toxin | cell reporter, cycloheximide protein synthesis inhibition counterscreen | max response, % | actives 12% (n = 300,000); in the data active = max response mostly above about 13%, no sharp cut-off; inactive = mostly below about 14%; note: read at 38.3 µM for the half of the compounds with a filed dose
FMDV antiviral: High Throughput Screening for Foot and Mouth Disease Virus Antivirals. FMDV antiviral cell-based qHTS. Potency, µM (titrated, usually from 57.9 µM), usual class: inhibitors. actives 1.2% (n = 410,000); calls by dose curve; tested in HEK293T cells; note: read-out not given here; nearly all actives have a fitted effect of over 45% in size
Shiga inhibitor: A qHTS for Small Molecule Inhibitors of Shiga Toxin | Vero cells, Shiga toxin protein synthesis inhibition reporter | inhibition, % at 38.7 µM | actives 9.2% (n = 290,000) | AID 2315, 2010; in the data active = inhibition mostly above about 28%, no sharp cut-off; inactive = mostly below about 43%
A number is an active result; i = inactive; ? = inconclusive; nt = not tested or not shown; [ ] = dose if it differs, or a comment.

SMILES	Sm TGR block	Cycloheximide cs	FMDV antiviral	Shiga inhibitor
C=CCOc1cccc(C2C(C(=O)c3ccco3)=C(O)C(=O)N2CCN2CCOCC2)c1 (stereo not given)	25µM	i	i	i
O=c1oc(-c2ccc(C(F)(F)F)cc2)nn1Cc1cc(Cl)ccc1O	nt	i	i	i
CC1Sc2ccc(S(=O)(=O)CCC(=O)N3CCN(c4ccccc4)CC3)cc2NC1=O (stereo not given)	i	i	?	i
COc1cc2ccccc2cc1C(=O)Nc1ccc(CN2CCOCC2)cc1	i	20	i	i
CCOC(=O)c1c(NC(=O)c2ccc(S(=O)(=O)N(CCOC)CCOC)cc2)sc2c1CC(C)(C)NC2(C)C	i	nt	i	nt
O=c1oc(/C=C/c2ccc([N+](=O)[O-])s2)nc2ccccc12	i	12	i	i
COc1ccc2c(c1)c(C(O)CN1CCC3(CC1)OCCO3)c(C)n2C (stereo not given)	25µM	i	nt	i
Cc1ccccc1OCCn1cc(/C=C(\C#N)C(=O)NCc2ccco2)c2ccccc21	i	i	i	i
CC1=C(c2cccc(Cl)c2)S(=O)(=O)NC1=NCc1ccccc1C	i	nt	i	nt
O=C(O)c1cccc(-n2cnc3cccnc32)c1	i	nt	i	nt
COc1ccc(Cl)cc1NC(=O)c1ccc2c(c1)CCN2S(C)(=O)=O	i	nt	i	nt
Cc1cc(=O)n(C(NC(=O)c2ccccc2)C(=O)c2ccccc2)cn1 (stereo not given)	i	19	i	i
COc1ccc(/C=C/C(=O)Nc2cccc(S(=O)(=O)NC3=NCCCCC3)c2)cc1	i	25.9	i	74.4
O=C(CNC(=O)c1ccco1)NCC(=O)OCc1cccc(C(=O)Oc2ccccc2)c1	i	13	i	42
Cc1nc2cc3c(cc2c(C)c1C(=O)OC(C)C)OCO3	i	40	i	29
COc1ccccc1C(=O)Nc1nnc(SCc2cc(=O)c3ccccc3[nH]2)s1	i	nt	22µM	nt
Cc1ccccc1-c1nc(CS(=O)(=O)CC(=O)NCCCN2CCCC2=O)c(C)o1	20µM	i	i	i
Cc1ccc2oc(-c3ccco3)cc(=O)c2c1	nt	38.5	i	71.3
COc1ccc(-c2nn3c(-c4ccccc4C)nnc3c3ccccc23)cc1	i	nt	i	nt
Cc1ccc2cccc(NC(=S)NC(=O)c3ccccc3)c2n1	i	i	i	i
CC1=CC2=NC(=O)/C(=C\c3cc(C)n(-c4ccccc4)c3C)C(=N)N2O1	i	i	i	i
COc1ccc(C2/C=C\CN(S(=O)(=O)/C=C/c3ccccc3)[C@H](Cc3ccccc3)C(=O)N2Cc2ccc(F)cc2)cc1 (stereo not given in full)	22.4µM	i	i	i
O=C(CN1CCN(c2ccc(F)cc2)CC1)c1ccc2c(c1)OCO2	45µM	i	i	i
O=C(NCc1ccc(F)cc1Cl)c1cc(=O)[nH]c2ccc(S(=O)(=O)N3CCCCC3)cc12	i	nt	i	nt
CCn1ccc2cc(S(=O)(=O)N3CCC(C(=O)NCc4ccc(F)cc4)CC3)ccc21	i	nt	i	nt
SMILES	Sm TGR block	Cycloheximide cs	FMDV antiviral	Shiga inhibitor
COc1cc(-c2ncc3ccccn23)cc(OC)c1OC	i	i	i	i
CCOc1ccc(NC(=O)c2oc3ccccc3c2NC(=O)C(C)(C)C)cc1	i	nt	i	nt
CCOC(=O)c1ccc(NC(=O)CSc2nccn2Cc2ccc(OC)cc2)cc1	i	nt	i	nt
CSC1=NNC(c2ccc(C(C)(C)C)cc2)=NN1	i	32.9	i	96.3
Cc1cc(C)cc(OCC(=O)N/N=C/c2ccco2)c1	i	i	i	i
Cc1occc1C(=O)N/N=C/c1ccc(N(C)C)cc1	i	22	i	i
Cc1ccc(CN2CCC(Oc3cccc(C(=O)NCc4cccnc4)c3)CC2)o1	32µM	i	i	i
Cc1ccc(OC(=O)c2cccc(S(=O)(=O)N(C)C)c2)c(-n2nc3ccccc3n2)c1	i	64	i	73
COc1ccc2cnoc(=O)c2c1OC	nt	nt	i	nt
N#Cc1ccc2c(c1)C[C@]1(CCCCN3C(=O)c4ccccc4C3=O)Oc3c(c(=O)oc4ccc(F)cc34)C2O1	i[22.9 µM]	i	nt	i
C/C(=C/C(=O)N1CCc2ccccc21)C(=O)O	i	i	i	i
COc1cc(NC(=O)c2cc(C3CC3)on2)c(OC)cc1Cl	i	i	i	i
CCCn1c2ccccc2c2nc3ccccc3nc21	i	19	i	i
CC(C)C(=O)Nc1sc2c(c1C(N)=O)CCN(Cc1ccccc1)C2	i	i	?	i
Cc1ccc(C)c(NC(=O)C2CCN(c3cc(C)nc4c(-c5ccc(Cl)cc5)c(C)nn34)CC2)c1	i	nt	i	nt

High-throughput results from PubChem.
